This passage reports outcome and Potency results from PubChem BioAssay (NCATS).

Experiment [1] concerns the target Ferritin light chain (Equus caballus) (UniProt P02791). In words: qHTS Validation Assay for Identification of Novel General Anesthetics (AID 2323). Note: series mostly up to about 77 µM. In outline:
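Apoferritin from horse spleen (10 uM) was mixed with 1-aminoanthracene at 50% saturation in PBS, then compounds were added. After 10 min at room temperature, fluorescence was read (ex 380 nm, em 535 nm) and normalized to free-probe and complex controls.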

Experiment [2] deals with ATP-dependent DNA helicase Q1 (Homo sapiens) (UniProt P46063). In words: qHTS Validation Assay for Inhibitors of RecQ-Like Dna Helicase 1 (RECQ1) (AID 2353). The method in brief:
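RECQ1T1 50 nM; forked duplex (20 bp + 30-nt ss tails) 200 nM, ATP 2 mM final; pH 8.0, 2 mM MgCl2, 2.5 ug/ml poly(dI-dC); 15 min compound preincubation; discontinuous kinetic read over 2 h at RT.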

Experiment [3] in a line: Cytometric Cell-Based qHTS for Inhibitors of the mTORC1 Signaling Pathway in MEF (Tsc2-/-, p53-/-) Cells (AID 2660).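 Note: Tsc2 and p53 null MEFs carrying empty vector with compound for 24 h; percent of cells above a phospho-rpS6 to PI ratio cutoff in each well; series mostly up to about 38 µM.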 In outline: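 Immunofluorescence qHTS of rpS6 Ser235/236 phosphorylation: MEFs (Tsc2-/-, p53-/-) treated 24 h, 37 C, in DMEM + 10% FBS. Alexa-488 signal normalized to PI count, referenced to rapamycin (7.5 nM) and DMSO; PI cell number recorded for viability.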

Experiment [4] can be described thus: High Content Imaging Cell-Based qHTS for Inhibitors of the mTORC1 Signaling Pathway in MEF (Tsc2-/-, p53-/-) Cells (AID 2666).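 Note: percent of cells scored positive for phospho-rpS6 Ser235/236 immunostaining by imaging.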 The method in brief:
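Inhibition of rpS6 phosphorylation is measured by immunofluorescence imaging in empty-vector Tsc2-/-, p53-/- mouse embryonic fibroblasts after 24 hrs compound exposure at 37 degree Celsius. Results are reported as % positive cells per well.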

A short description of experiment [5]: High Content Imaging Cell-Based qHTS for Inhibitors of the mTORC1 Signaling Pathway in MEF Cells (AID 2667).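 Note: Tsc2-/- p53-/- MEFs stably re-expressing wild-type Tsc2 exposed 24 h; series mostly up to about 38 µM.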 In outline:
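Fixed-cell imaging of phospho-S6 (Ser235/236, Alexa-488) after 24 hrs of compound treatment at 37 degree Celsius. Signal was normalized to Hoechst, and thresholds from the highest and lowest wells split cells into % active versus % non-active.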

Experiment [6] in a line: Cytometry Cell-Based qHTS for Inhibitors of the mTORC1 Signaling Pathway in MEF cells (AID 2668). Note: potency is the fitted concentration of half-maximal effect. In outline:
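Pathway inhibition in WT Tsc2-rescued Tsc2-/-, p53-/- MEFs is measured as the Alexa-488 phospho-rpS6 to propidium iodide intensity ratio after 24 hrs of compound at 37 degree Celsius. PI-stained cell number gives viability.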

A short description of experiment [7]: Validation screen for small molecules that induce DNA re-replication in MCF 10A normal breast cells (AID 463097). Note: nearly all actives have a fitted effect of over 60% in size. In outline:
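DNA re-replication was detected as a rise in nuclei with elevated Hoechst fluorescence after a 48 hr compound exposure of MCF 10A cells at 37 C.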

Experiment [8] concerns the target Ubiquitin carboxyl-terminal hydrolase 2 (Homo sapiens) (UniProt O75604). In words: qHTS Validation Assay for Inhibitors of Ubiquitin-specific Protease USP2a Using CHOP2 as the Reporter (AID 463106). In outline: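 Inhibition is expressed relative to NEM as the full-inhibition control, with concentration-response curves classed by fit quality, magnitude and activity. Enzyme (USP2 core, 10nM) meets 25nM Ub-CHOP2 after compound preincubation; readings are taken at 60min.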

Experiment [9] deals with DNA polymerase III PolC-type (Bacillus subtilis (strain 168)) (UniProt P13267). In words: qHTS Validation Assay for the Inhibitors of DNA Replication in Gram-Positive Bacteria (AID 485295).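 Note: reconstituted holoenzyme with PolC plus beta clamp SSB and primase; PicoGreen fluorescence of double-stranded DNA made on primed circular M13 template; series mostly up to about 57 µM.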 The method in brief:
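Primed replication of single-stranded M13Gori by a four-protein B. subtilis holoenzyme is measured at room temperature. Double-stranded product is quantified by PicoGreen fluorescence after an EDTA stop; inhibition is scaled between DMSO and EDTA controls.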

The target of experiment [10] is Tumor susceptibility gene 101 protein (Homo sapiens) (UniProt Q99816). In words: qHTS Validation Assay for Iinhibitors of HIV-1 Budding by Blocking the Interaction of PTAP/TSG101 (AID 485342; calls by dose curve). In outline: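 Fluorescence anisotropy measured PTAP-Tsg101 interaction. Final concentrations were 10 uM protein domain and 50 nM labeled peptide, equilibrated 20 min at room temperature.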

Experiment [11] can be described thus: qHTS Validation Assay to Find Inhibitors of Chronic Active B-Cell Receptor Signaling (AID 485345; active = well fitted curve in the direction sought with a large enough effect in the main read-out, with a control signal flat, not every such curve was filed as active). The method in brief:
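TMD8 ABC-DLBCL cells with dox-inducible green luciferase–IκBα fusion and red native luciferase; compounds 46 uM–3 nM, 4 h at 37C with doxycycline in 0.5% FBS IMDM. Green/red ratio normalized to basal and 10 uM MG-132.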

In experiment [12] the target is Beta-2 adrenergic receptor (Homo sapiens) (UniProt P07550). In words: qHTS validation assay of beta-arrestin-biased ligands of beta2-adrenergic receptor (AID 485366). In outline:
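Agonism was measured as beta-arrestin recruitment to recombinant beta2-AR, releasing tTA to drive luciferase. Cells were exposed for 18 hr at 37 degrees C to a series up to 46 microM. %Activity from corrected luminescence gave concentration-response curves.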

Experiment [13] in a line: Quantitative high throughput screen for delayed death inhibitors of the malarial parasite plastid, 96 hour incubation (AID 488745).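 Note: luciferase-expressing P. falciparum in erythrocytes at 2% hematocrit and 0.1% parasitemia; series mostly up to about 29 µM; nearly all actives have a fitted effect of over 70% in size.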 The method in brief:
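Luciferase-expressing P. falciparum, infected RBCs 2% Hct/0.1% parasitemia (final); 96 h cpd exposure, 37 C, 5% CO2; RPMI 1640 + 0.5% Albumax, bicarbonate, gentamycin. Readout: luminescence loss = growth inhibition.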

In experiment [14] the target is Thioredoxin reductase 1, cytoplasmic (Rattus norvegicus) (UniProt O89049). In words: qHTS Assay for Substrates of Mammalian Selenoprotein Thioredoxin Reductase 1 (TrxR1) (AID 488772).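 Note: series mostly up to about 57 µM; a drop in NADPH fluorescence below the no-compound background marks a TrxR1 substrate.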 The method in brief: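 In this dual-purpose format, potential substrates are identified from the first fluorescence read after selenite addition, not from the 8-minute delta. Rat enzyme is preincubated with NADPH and then with compound at ~22 deg C.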
Chain of Thioredoxin reductase 1, cytoplasmic (Rattus norvegicus) (O89049 whole entry, looked up): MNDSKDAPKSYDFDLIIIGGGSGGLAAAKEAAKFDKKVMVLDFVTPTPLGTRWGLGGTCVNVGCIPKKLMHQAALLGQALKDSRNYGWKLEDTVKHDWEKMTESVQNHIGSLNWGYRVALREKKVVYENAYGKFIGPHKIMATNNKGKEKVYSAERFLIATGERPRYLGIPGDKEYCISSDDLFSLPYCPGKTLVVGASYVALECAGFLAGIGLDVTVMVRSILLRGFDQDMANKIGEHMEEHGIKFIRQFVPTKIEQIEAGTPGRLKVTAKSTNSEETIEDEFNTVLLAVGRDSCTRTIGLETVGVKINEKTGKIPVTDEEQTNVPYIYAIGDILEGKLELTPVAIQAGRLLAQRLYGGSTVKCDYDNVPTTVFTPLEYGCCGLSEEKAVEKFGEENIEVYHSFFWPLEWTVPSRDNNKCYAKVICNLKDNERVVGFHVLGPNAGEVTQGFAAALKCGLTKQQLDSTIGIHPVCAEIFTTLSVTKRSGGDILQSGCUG

Experiment [15] shares this target. In words: qHTS Assay for Inhibitors of Mammalian Selenoprotein Thioredoxin Reductase 1 (TrxR1) (AID 488773). Note: nearly all actives have a fitted effect of over 40% in size. Note: potency is the fitted concentration of half-maximal effect. The conditions noted are these: Potency: inhibition. The method in brief: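 Inhibition is scored from the loss of NADPH fluorescence between first and last reads of an 8-min kinetic run. Selenite (400 uM) was the substrate, added after 15 min compound preincubation at room temperature.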

For experiment [16], the target named is Flap endonuclease 1 (Homo sapiens) (UniProt P39748). Briefly: qHTS Validation Assay for the Inhibitors of Human Flap endonuclease 1 (FEN1) (AID 488816). In outline:
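Steps: add FEN1 (10 nM reagent) or buffer only; pin compounds; hold 15 min at room temperature; start with substrate, 50 nM final; read at 0 and 15 min; correct, normalize and fit a four-parameter Hill curve.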

Experiment [17] is described as follows: Quantitative high throughput screen for delayed death inhibitors of the malarial parasite plastid, 48 hour incubation (AID 488752). Note: nearly all actives have a fitted effect of over 65% in size. In outline:
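Luciferase-expressing P. falciparum in RBCs, 2% Hct, 0.1% parasitemia final; RPMI 1640 + 0.5% Albumax; 48 h, 37 C, 5% CO2; luminescence readout, signal drop = growth inhibition.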

Experiment [18] deals with M-phase phosphoprotein 8 (Homo sapiens) (UniProt Q99549). In words: qHTS Validation Assay for Inhibitors for MPP8 Chromodomain Interactions with Methylated Histone Tails (AID 488949). Note: nearly all actives have a fitted effect of over 55% in size. Note: potency is the fitted concentration of half-maximal effect. The method in brief: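 Disruption of the preformed MPP8–trimethyl-H3K9 peptide complex (both 50 nM, 30 min, RT) is measured after 30 min compound exposure, using AlphaScreen proximity beads; aurintricarboxylic acid titration serves as plate control.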
Chain of M-phase phosphoprotein 8 (Homo sapiens) (Q99549 whole entry, looked up): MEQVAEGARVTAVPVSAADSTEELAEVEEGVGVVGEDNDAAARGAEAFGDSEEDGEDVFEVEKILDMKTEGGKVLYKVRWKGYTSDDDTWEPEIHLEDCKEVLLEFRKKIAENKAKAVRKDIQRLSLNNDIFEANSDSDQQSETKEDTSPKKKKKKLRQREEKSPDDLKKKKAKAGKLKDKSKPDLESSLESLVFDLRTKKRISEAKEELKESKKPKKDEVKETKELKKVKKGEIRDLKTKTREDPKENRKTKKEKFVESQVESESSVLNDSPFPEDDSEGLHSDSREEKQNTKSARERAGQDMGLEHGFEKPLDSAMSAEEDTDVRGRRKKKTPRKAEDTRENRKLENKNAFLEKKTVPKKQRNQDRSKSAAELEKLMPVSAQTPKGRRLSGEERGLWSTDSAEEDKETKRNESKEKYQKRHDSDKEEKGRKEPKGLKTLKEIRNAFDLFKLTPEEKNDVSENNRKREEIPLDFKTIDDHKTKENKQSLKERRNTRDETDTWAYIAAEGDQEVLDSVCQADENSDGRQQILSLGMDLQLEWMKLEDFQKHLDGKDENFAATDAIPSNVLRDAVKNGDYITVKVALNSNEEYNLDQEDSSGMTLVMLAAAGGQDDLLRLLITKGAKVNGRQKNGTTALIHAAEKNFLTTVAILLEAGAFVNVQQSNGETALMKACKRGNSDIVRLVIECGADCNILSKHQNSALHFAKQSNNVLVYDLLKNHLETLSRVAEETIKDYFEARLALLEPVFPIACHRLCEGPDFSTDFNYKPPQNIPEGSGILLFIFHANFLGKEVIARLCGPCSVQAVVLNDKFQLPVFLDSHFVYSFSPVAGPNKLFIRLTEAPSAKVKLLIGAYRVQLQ

The target of experiment [19] is ATP-dependent 6-phosphofructokinase (Trypanosoma brucei brucei) (UniProt O15648). In words: qHTS Validation Assay to Find Inhibitors of T. brucei phosphofructokinase (AID 485368). The conditions noted are these: outcome: dose series up to 57.5 µM. In outline: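 ADP-Glo luminescence, two-step: residual ATP depleted, then ADP converted to ATP for luciferase. Enzyme 1.25 nM, F6P 0.5 mM, ATP 0.1 mM, pH 8.0 TEA buffer, 45 min RT. Curves fitted and classed by quality and efficacy.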

SMILES strings stand for the structures. Results filed as inconclusive are left out. Some compounds were tested as several samples or in several runs, with calls that do not always agree. The source made the active and inactive calls. Unless noted, calls come from the whole dose curve; as a rule, active = well fitted curve in the direction sought with a large enough effect; inconclusive = small, poorly fitted or top-dose-only effect, or another doubt; inactive = no such curve, though single readings can be large; an effect the other way counts as inactive or inconclusive.

Chain of Flap endonuclease 1 (Homo sapiens) (P39748 whole entry, looked up): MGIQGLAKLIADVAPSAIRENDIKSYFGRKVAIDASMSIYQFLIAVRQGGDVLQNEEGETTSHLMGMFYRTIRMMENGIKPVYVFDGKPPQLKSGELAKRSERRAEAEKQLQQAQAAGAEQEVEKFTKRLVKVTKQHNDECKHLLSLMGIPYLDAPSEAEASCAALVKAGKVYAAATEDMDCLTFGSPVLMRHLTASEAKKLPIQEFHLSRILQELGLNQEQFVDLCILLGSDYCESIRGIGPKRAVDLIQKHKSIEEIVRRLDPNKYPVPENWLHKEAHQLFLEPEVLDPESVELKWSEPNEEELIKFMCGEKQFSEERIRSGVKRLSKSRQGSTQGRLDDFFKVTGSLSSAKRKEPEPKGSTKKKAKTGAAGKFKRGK
Chain of Ferritin light chain (Equus caballus) (P02791 2-175 limits assumed): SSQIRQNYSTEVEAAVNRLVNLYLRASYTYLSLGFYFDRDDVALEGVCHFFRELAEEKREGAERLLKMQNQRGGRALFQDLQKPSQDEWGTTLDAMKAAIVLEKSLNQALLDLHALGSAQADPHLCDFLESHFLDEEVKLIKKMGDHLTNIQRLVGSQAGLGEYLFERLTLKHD
Chain of Beta-2 adrenergic receptor (Homo sapiens) (P07550 whole entry, looked up): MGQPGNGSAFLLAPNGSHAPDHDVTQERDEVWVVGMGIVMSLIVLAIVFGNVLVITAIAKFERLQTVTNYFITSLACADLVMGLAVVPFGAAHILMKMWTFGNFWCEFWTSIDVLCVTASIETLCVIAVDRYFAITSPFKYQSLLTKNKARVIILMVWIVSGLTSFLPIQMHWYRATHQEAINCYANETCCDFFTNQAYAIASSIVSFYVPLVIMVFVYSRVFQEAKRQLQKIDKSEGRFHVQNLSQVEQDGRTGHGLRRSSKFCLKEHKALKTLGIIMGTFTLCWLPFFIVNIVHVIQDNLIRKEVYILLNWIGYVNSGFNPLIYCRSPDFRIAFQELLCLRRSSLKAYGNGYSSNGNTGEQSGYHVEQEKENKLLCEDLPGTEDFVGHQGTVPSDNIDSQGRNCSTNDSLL
Chain of Ubiquitin carboxyl-terminal hydrolase 2 (Homo sapiens) (O75604 whole entry, looked up): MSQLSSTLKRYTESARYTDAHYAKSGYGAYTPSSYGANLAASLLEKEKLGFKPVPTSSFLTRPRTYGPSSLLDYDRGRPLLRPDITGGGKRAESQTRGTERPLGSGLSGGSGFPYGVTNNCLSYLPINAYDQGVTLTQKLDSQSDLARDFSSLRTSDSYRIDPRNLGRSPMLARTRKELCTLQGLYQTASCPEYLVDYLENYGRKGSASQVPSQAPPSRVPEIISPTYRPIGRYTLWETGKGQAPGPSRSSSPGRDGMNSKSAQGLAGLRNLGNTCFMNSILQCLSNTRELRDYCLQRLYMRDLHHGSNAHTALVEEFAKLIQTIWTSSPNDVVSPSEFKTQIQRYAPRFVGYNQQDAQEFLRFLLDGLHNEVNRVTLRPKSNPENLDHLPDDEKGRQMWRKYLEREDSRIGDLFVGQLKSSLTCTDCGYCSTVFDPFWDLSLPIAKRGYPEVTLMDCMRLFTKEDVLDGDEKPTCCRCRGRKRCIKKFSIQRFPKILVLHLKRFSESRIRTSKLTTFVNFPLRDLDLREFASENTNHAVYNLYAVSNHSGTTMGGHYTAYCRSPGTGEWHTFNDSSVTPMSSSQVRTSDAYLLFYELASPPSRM
Chain of DNA polymerase III PolC-type (Bacillus subtilis (strain 168)) (P13267 whole entry, looked up): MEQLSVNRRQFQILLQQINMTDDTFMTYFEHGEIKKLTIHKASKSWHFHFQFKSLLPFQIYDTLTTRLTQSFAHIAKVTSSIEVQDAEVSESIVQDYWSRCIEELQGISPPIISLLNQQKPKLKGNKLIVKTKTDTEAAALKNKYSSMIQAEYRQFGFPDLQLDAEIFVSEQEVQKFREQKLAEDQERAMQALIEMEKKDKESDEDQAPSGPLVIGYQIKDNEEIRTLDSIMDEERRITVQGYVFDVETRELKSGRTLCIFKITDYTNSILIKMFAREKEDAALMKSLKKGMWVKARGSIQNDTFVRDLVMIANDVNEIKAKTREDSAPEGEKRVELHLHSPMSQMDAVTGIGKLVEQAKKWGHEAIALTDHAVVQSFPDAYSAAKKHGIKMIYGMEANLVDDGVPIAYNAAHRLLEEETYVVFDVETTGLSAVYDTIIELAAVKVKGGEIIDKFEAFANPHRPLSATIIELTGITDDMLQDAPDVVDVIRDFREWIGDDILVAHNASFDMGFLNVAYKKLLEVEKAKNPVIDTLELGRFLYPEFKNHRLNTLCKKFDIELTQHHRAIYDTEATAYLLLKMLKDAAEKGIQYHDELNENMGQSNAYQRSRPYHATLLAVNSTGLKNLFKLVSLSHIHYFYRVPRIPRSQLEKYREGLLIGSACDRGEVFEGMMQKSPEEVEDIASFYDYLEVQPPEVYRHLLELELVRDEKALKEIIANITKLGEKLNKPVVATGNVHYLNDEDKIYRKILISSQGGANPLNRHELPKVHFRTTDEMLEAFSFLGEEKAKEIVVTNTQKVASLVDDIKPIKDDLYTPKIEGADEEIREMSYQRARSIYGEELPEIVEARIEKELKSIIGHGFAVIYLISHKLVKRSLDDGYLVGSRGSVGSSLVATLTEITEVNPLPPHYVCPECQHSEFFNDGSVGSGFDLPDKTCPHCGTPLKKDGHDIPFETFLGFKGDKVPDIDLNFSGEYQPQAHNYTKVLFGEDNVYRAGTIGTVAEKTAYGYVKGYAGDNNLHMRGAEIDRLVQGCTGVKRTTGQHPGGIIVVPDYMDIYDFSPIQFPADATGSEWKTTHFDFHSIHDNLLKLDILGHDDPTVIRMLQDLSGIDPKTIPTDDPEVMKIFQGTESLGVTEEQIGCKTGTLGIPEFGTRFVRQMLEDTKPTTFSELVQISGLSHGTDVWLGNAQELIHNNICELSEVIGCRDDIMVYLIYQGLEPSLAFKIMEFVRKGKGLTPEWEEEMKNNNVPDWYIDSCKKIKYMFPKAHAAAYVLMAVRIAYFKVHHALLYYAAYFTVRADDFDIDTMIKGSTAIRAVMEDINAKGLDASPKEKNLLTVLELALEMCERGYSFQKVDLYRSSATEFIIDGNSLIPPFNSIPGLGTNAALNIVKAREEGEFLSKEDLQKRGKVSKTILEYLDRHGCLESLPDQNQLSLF
Chain of ATP-dependent DNA helicase Q1 (Homo sapiens) (P46063 whole entry, looked up): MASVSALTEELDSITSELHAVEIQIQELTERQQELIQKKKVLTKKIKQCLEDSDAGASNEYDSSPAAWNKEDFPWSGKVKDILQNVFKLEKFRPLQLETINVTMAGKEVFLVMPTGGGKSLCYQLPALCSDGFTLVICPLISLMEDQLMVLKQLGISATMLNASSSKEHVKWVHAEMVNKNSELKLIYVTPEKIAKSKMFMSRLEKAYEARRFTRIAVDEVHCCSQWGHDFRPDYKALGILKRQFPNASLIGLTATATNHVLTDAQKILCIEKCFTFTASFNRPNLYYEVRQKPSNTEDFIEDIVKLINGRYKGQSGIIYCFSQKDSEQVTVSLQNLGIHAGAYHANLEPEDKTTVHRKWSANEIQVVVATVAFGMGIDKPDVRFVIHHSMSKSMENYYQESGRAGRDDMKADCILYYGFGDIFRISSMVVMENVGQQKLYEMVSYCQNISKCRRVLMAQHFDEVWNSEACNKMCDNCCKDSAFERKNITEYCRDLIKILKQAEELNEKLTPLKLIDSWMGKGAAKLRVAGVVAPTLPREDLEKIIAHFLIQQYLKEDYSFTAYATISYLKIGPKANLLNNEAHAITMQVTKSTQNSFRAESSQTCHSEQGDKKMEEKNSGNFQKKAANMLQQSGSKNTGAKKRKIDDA

Regarding `CCN(CC)CC(=O)Nc1c(C)cccc1C`, the outcome in experiment [1], in experiment [3], in experiment [8], in [10], in [12] and in experiment [14] was inactive. Also, the Potency entry in experiment [2], in experiment [4], in [5], in experiment [6], in experiment [7] and in [9] was “inactive” each time. The Potency entry in experiment [11], in experiment [13], in [15] and in [16] was “inactive” throughout.
Consider `Cc1nc2sccn2c(=O)c1CCN1CCC(=C(c2ccc(F)cc2)c2ccc(F)cc2)CC1`, for which the call in experiment [1], in [3], in experiment [8], in [10], in experiment [12] and in [14] was inactive. Also, the Potency result in experiment [2], in experiment [4], in experiment [17], in experiment [15] and in experiment [16] was “inactive” throughout. Besides, the Potency in experiment [6] was 11.7 µM (active); in experiment [18] it was 28.2 µM (active) and inactive.
`CCCOc1ccccc1-c1nc2n[nH]nc2c(=O)[nH]1`: the compound was classed as inactive in experiment [1], in experiment [3], in experiment [8], in experiment [10], in experiment [12] and in [14]. Further, the Potency entry in experiment [2], in [4], in experiment [5], in experiment [6], in experiment [7] and in experiment [9] was “inactive” each time. Moreover, the Potency entry in experiment [11], in experiment [17], in [15], in experiment [16] and in experiment [18] was “inactive” throughout.
As for `CCCN1C[C@H](CSC)C[C@@H]2c3cccc4[nH]cc(c34)C[C@H]21`, the compound was called inactive in experiment [1], in experiment [3], in [8], in experiment [10], in experiment [19] and in [14]. Also, the Potency entry in experiment [2], in [4], in [5], in experiment [6], in experiment [7] and in experiment [9] was “inactive” each time. The Potency entry in experiment [11], in experiment [15], in experiment [16] and in [18] was “inactive” throughout.
In the case of `CC(=O)OCC1=C(C(=O)O)N2C(=O)[C@@H](NC(=O)Cc3cccs3)[C@H]2SC1`, the compound was classed as inactive in experiment [1], in [3], in experiment [8], in experiment [10], in experiment [12] and in experiment [14]. Further, the Potency result in experiment [2], in experiment [4], in experiment [5], in [6], in experiment [7] and in [9] was “inactive” in each case. Further, the Potency result in experiment [11], in [13] and in [18] was “inactive” each time.
Consider `Cc1nc2c([nH]1)c(=O)n(C)c(=O)n2Cc1ccco1`, for which the compound was classed as inactive in experiment [1], in experiment [3], in [8], in [10], in experiment [12] and in experiment [14]. In addition, the Potency entry in [2], in [4], in experiment [5], in experiment [6], in experiment [7] and in experiment [11] was “inactive” throughout. For the same compound, the Potency result in [13], in [15], in experiment [16] and in experiment [18] was “inactive” throughout.
Regarding `CCCCNc1c(C(=O)OCC)c(C)nc2c1cnn2CC`, the compound was called inactive in experiment [1], in [3], in experiment [8] and in experiment [10]. The Potency entry in [2], in experiment [4], in experiment [5], in [6], in [9] and in [15] was “inactive” each time. In addition, in experiment [16], the Potency entry is “inactive”.
Consider `CCc1c(C)[nH]c2c1C(=O)C(CN1CCOCC1)CC2` (centres undefined), for which the result in experiment [1], in experiment [3], in experiment [8] and in [10] was inactive. Besides, the Potency result in experiment [2], in experiment [4], in experiment [5], in experiment [6], in [7] and in experiment [9] was “inactive” throughout. Further, the Potency entry in experiment [11], in experiment [13], in experiment [17], in experiment [16] and in experiment [18] was “inactive” throughout. Moreover, the Potency in experiment [15] is 29.9 µM (active).
`NC(N)=N/N=C/c1c(Cl)cccc1Cl`: the outcome in experiment [1], in experiment [3], in experiment [8], in experiment [10], in experiment [12] and in experiment [14] was inactive. Moreover, the Potency result in experiment [2], in experiment [4], in [5], in experiment [7], in experiment [11] and in experiment [17] was “inactive” each time. For the same compound, the Potency entry in [15] and in experiment [18] was “inactive” throughout.
